About 8,600 (12%) of roughly 69,000 compounds showed an effect of 50% or more. What follows is part of a selection rich in strong results, with near analogues and random picks from the rest.
System: Plasmodium berghei
Assay: Screen against P. berghei liver stage (PbLuc), transformed with Luciferase, at 10uM
Type: functional, HepG2
Details: tested at 10 uM

| Compound | INHIBITION [%] |
| --- | --- |
| CC(C)NC(=O)N1CCc2c(CNc3ncccn3)cncc2C1 | -41.4 |
| O=C(c1cc(F)cc(F)c1)N1CCC2(CC1)CC2 | 73.2 |
| CCOCC(=O)N1CCC(c2nccn2C)CC1 | 11.8 |
| Cc1cnc(Nc2nccnc2C2CCN(C)CC2)s1 | 7.39 |
| O=S(=O)(C1CC1)N1C[C@H]2CCC[C@@]2(COc2ccccn2)C1 | 0.79 |
| O=C(NCCOC1CCCCC1)c1ccc(-c2ccco2)[nH]c1=O | -14.6 |
| CCN(C(=O)CS(=O)(=O)c1cc(OC)c(OC)cc1C)C1CC1 | 33.7 |
| CCOCc1nc2c(c(N3CCCn4nc(C)cc4C3)n1)CCNCC2 | 34.9 |
| CCO[C@@H]1CN(Cc2scnc2C)[C@@H]2CCCO[C@@H]21 | -6.39 |
| CC(Cn1ccnc1)NC(=O)N1CCN(Cc2cccs2)CC1 (stereo not drawn) | 49.1 |
| O=C(c1cc[nH]n1)N1CCCC1c1cncc(CN2CCOCC2)n1 (stereo not drawn) | 11.8 |
| CNc1ncccc1CN1CCN2CCN(C)CC2C1 (stereo not drawn) | 53.8 |
| CC(C)c1noc(CN(Cc2ccccc2F)C2CC2)n1 | 16.8 |
| O=C(Cc1ccccc1F)N1CCN(C(=O)c2cccc(F)c2)CC1 | 27.6 |
| CC(C)c1ncc2c(n1)CN(Cc1nc3c(F)cccc3[nH]1)CC2 | 36.6 |
| COc1ccc(O)c(C(=O)NCC2CCCN(C3CCOCC3)C2)c1 (stereo not drawn) | 14.3 |
| CSCC(=O)N1CCCN(Cc2cscn2)CC1 | 7.77 |
| Cc1cc(-c2cnc(NC3CCCC3)nc2-c2ccc(C)o2)on1 | 11.1 |
| CCS(=O)(=O)Nc1ccc2c(c1)OCC(C)(C)C(=O)N2C | 25.8 |
| CCOC(C)c1nccn1Cc1cc(C)on1 (stereo not drawn) | 26.4 |
| CCOC(=O)c1cc(C(C)(O)CCC=C(C)C)on1 (stereo not drawn) | 37.8 |
| CN1CCN(c2ccc(NCc3ccc([S+](C)[O-])cc3)cn2)CC1 (stereo not drawn) | 47.4 |

| Compound | INHIBITION [%] |
| --- | --- |
| Cc1cc(CN2CCC(C(=O)O)(n3ccc(-c4ccco4)n3)CC2)on1 | 1.48 |
| COCCN1C(=O)[C@@H]2CC[C@H]1CN(C(=O)Cc1c(F)cccc1Cl)C2 | -107 |
| CC(C)Oc1ncnc2c1CCN(Cc1ccco1)CC2 | 50.7 |
| CN(C)C(=O)c1c[nH]nc1C1CCN(S(=O)(=O)c2ccc(Cl)cc2)CC1 | 24.8 |
| COc1cccc([C@@H]2CCN(Cc3cccc(C)n3)C[C@H]2O)c1 | -3.83 |
| COc1ccc(OCCc2cc(C3CCN(CC(C)C)C3)n[nH]2)cc1 (stereo not drawn) | 15.15 |
| CNC(=O)c1cc2c(nc1NCC(C)C)CCN(c1ccncn1)CC2 | -38.7 |
| Cc1nonc1CN(C)Cc1cnn(-c2ccc(Cl)cc2)c1 | -8.58 |
| CC(C)(CO)NCc1ccc(OCc2ccc3c(c2)OCCO3)cc1 | 13.5 |
| Cc1cc(C(=O)N2CC[C@](C)(O)[C@H](C)C2)c(C)n1C | -12.2 |
| O=C(NCc1cccnc1)c1ccc2nccn2c1 | 32.5 |
| CCc1n[nH]c(=O)c(C(=O)N2CCSCC2)c1CC | 39.3 |
| CC(C)CCn1cc(C(C(=O)O)N2CCSCC2)cn1 (stereo not drawn) | 17.6 |
| Cc1ccc(CN2Cc3c(C(=O)N4CCCC4)nn(C)c3C2)s1 | -30.6 |
| CC(C)CCN1CCc2[nH]nc(C(=O)N3CCCC3C)c2C1 (stereo not drawn) | 2.58 |
| Cc1cnc(CCNC(Cc2ccncc2)C(F)(F)F)s1 (stereo not drawn) | 11.7 |
| C[C@@H]1CN(C2CCCCC2)CC[C@@]1(O)C1CCOCC1 | 57.7 |
| Cn1cc(CN2C[C@@H]3OCCN(c4ncccn4)[C@@H]3C2)cn1 | 83.5 |
| CCOCc1ccc(NC(=O)N2CCOC3(CCC3)C2)cc1 | -1.32 |
| c1cncc(OCCNC2Cc3ccccc3C2)c1 | 39.7 |
| COCCCC(=O)Nc1cc(Cl)c(Cl)cn1 | 79.8 |
| COc1ccccc1CNC(=O)CN(C)C(C)c1nccs1 (stereo not drawn) | -45.6 |

| Compound | INHIBITION [%] |
| --- | --- |
| Fc1ccccc1Oc1nccnc1C1CCCN(C2CCOCC2)C1 (stereo not drawn) | -3.02 |
| CC(C)NC(=O)c1cc(-c2ccc(S(C)(=O)=O)cc2)c2cnn(C)c2n1 | 94.6 |
| Cc1c[nH]nc1C1CN(c2cnccn2)CCO1 (stereo not drawn) | 24.05 |
| CN(CCc1cn[nH]c1)C(=O)C(c1ccc(F)cc1)N(C)C (stereo not drawn) | 43.7 |
| Cn1ccnc(Sc2ccccc2)c1=O | -4.13 |
| CCn1ncc2c1C(COC)N(C(=O)CCc1ccccc1)CC2 (stereo not drawn) | 43 |
| CC1COC2(CCN(C(=O)Cc3ccncc3)CC2)C1 (stereo not drawn) | 62.9 |
| Cc1ccccc1CNC(=O)c1ccccc1-n1cc(CN)cn1 | 20.8 |
| CC(NC(=O)Cn1cccn1)c1ccc2c(c1)OCCO2 (stereo not drawn) | 41.5 |
| O=C(CCOCC(F)(F)F)N1CCCC1c1noc(C2CC2)n1 (stereo not drawn) | -21.5 |
| CCN(CC)S(=O)(=O)c1cc(Br)ccc1OC | -32.9 |
| Cc1nc(C(C)C)sc1C(=O)NCCn1ccnc1 | 29.8 |
| Cc1nc2c(c(NC(C)c3nnn[nH]3)n1)Cc1ccccc1OC2 (stereo not drawn) | -45.5 |
| Cc1cc(C)n(CC2CN(Cc3nc(-c4ccco4)no3)CCO2)n1 (stereo not drawn) | 36.4 |
| Cc1cc(=O)n(CC(=O)NC2CCCCC2)c2ccccc12 | 70.1 |
| Cc1c(C(=O)N2CCCN(S(C)(=O)=O)CC2)cnn1C | -4.96 |
| COCCN1CCCC12CCN(Cc1cccnc1OC)CC2 | 26 |
| OCc1cc2ccccc2nc1NC1CC=CC1 | 62.8 |
| Cc1ncsc1C(=O)N(C)Cc1cccnc1 | -4.865 |
| CCc1nc(CN2CCCN(C(=O)CCc3ccco3)CC2)cs1 | 73.1 |
| Cc1noc([C@@H]2C[C@@H]3CCN(CC4CCOCC4)C[C@H]3O2)n1 | -23.4 |
| CC(NC(=O)NCCCN(C)S(C)(=O)=O)c1ccc(F)cc1 (stereo not drawn) | 58.5 |

| Compound | INHIBITION [%] |
| --- | --- |
| COc1cccc(OCC2CCCN(C(=O)CCCn3cccn3)C2)c1 (stereo not drawn) | 16.9 |
| N#Cc1cccc(N2CCCC(CO)(CCOc3ccccc3)C2)n1 (stereo not drawn) | 25.7 |
| Cc1cnn(CC2CCCCN2C(=O)Cn2nc(C)c(Cl)c2C)c1 (stereo not drawn) | 13.8 |
| Cc1nc(CN2CCN(Cc3ccoc3)Cc3cccnc32)cs1 | 21.6 |
| CC(C)COCC(NC(=O)c1ccccn1)c1ccco1 (stereo not drawn) | 8.25 |
| CN(CC(=O)N(C)C(c1ccc(Cl)cc1)c1cccnc1)C1CC1 (stereo not drawn) | 3.19 |
| Fc1cccc(-c2c[nH]c([C@@H]3COCCN3C3CCOCC3)n2)c1 | -24.1 |
| CCOc1cc(C)nc(N2CCN(C(=O)c3cc[nH]n3)CC2)n1 | 40 |
| CNC(=O)CCc1cc(C)nc(C2CCN(c3cnccn3)CC2)c1 | 34.65 |
| Cc1cc(CN2CCC(CNC(=O)CN3CCCCCC3)C2)[nH]n1 (stereo not drawn) | 10.7 |
| C[C@@H]1CN(S(=O)(=O)c2ccc(F)cc2F)C[C@]1(C)O | 45.6 |
| CN(CCc1ccccc1)C(=O)CN1C(=O)OC[C@@H]1c1ccccc1 | 36.9 |
| OCC1(CCOc2ccccc2)CCN(c2ccc(Cl)cn2)CC1 | 32.2 |
| O=C(C1CCOCC1)N1CCC(OCc2cccnc2)CC1 | 85.2 |
| CCC(=O)NC1CCCN(c2cncc(OCc3ccccc3)n2)C1 (stereo not drawn) | 1.56 |
| CCN(CC1CN(Cc2cccc(C#N)c2)CCO1)c1cccnn1 (stereo not drawn) | 58.5 |
| CN(CCCNC(=O)N1CCCC1c1ccsc1)c1ccccn1 (stereo not drawn) | 52 |
| O=C1NCCN1CCNc1cc(-c2ccccc2)nc2ccnn12 | -39.2 |
| CCOc1ccccc1OC1CCN(C(=O)c2[nH]nc(C)c2Br)CC1 | 2.97 |
| COCCN1CCCC(Cc2cnc(-c3c(C)nn(C)c3C)cn2)C1 (stereo not drawn) | -29.9 |
| Cc1sc2nc(CCN)nc(N3CC(N4CCCCC4)C3)c2c1C | 86.9 |
| O=C(c1ccc(COc2ccccc2Cl)o1)N1N=CCC1(O)C(F)(F)F (stereo not drawn) | 4.66 |

| Compound | INHIBITION [%] |
| --- | --- |
| CCN(CC)c1ccc(C(=O)N2C[C@H]3CC[C@@H](C2)N(CCOC)C3)cc1 | 25.4 |
| COc1cc(C)nc(N2CCN(C(=O)COC3CCCC3)CC2)n1 | 26.36 |
| O=C(O)c1c(-c2ccncc2)ncc2c1CCN(Cc1ccco1)C2 | 26.5 |
| COCCN1C(=O)CO[C@H]2CN(CCCc3ccccc3)C[C@H]21 | 51.9 |
| CCN(CC1CCOCC1)C(=O)C1CC(=O)N(Cc2cccnc2)C1 (stereo not drawn) | 53.2 |
| Cc1ccn(-c2ccc(N3CCCN(Cc4ccccc4)CC3)nn2)n1 | 6.39 |
| Cn1nnc2c(sc3nc(N4CCOCC4)c4c(c32)CCC4)c1=O | 13.8 |
| Cc1cc(C)n(CC2CCCN2C(=O)c2c[nH]c(=O)c(Cl)c2)n1 (stereo not drawn) | 21 |
| CC(C)(C)c1cnc(CN2CCC(CN3CCOCC3)CC2)o1 | 66.3 |
| Fc1ccc2[nH]c(C3CCCN3CCc3ccccn3)nc2c1 (stereo not drawn) | 21.8 |
| COC(=O)c1ccc(N(C(=O)c2cscn2)C(C)C)c(C)c1 | 27 |
| O=C(Cn1ccc2ccccc21)Nc1cc(N2CCCC2)ncn1 | 27.5 |
| O=C(COC[C@H]1CC[C@H]2[C@H](CCN2c2ccccn2)O1)N1CCCC1 | -37.4 |
| CCNC(=O)N(C)C1CCN(Cc2ncc(C)c(OC)c2C)CC1 | 82.6 |
| CNC(=O)[C@@]12CCO[C@@H]1CCN(S(=O)(=O)c1cccc(C)c1)C2 | 38.7 |
| CN(C)C(=O)n1c(C(=O)NC(C)(C)CO)cc2c1c1ccccc1n2C | -24.9 |
| CC1(c2nccs2)CCN(C(=O)CCN2CCOCC2)CC1 | 23.3 |
| O=C(CO[C@@H]1CC[C@H]2[C@H]1OCCN2c1ncccn1)N1CCCC1 | 24.6 |
| Cc1nn(C)c(C)c1NC(=O)CN1CCCC1c1c(C)nn(C)c1C (stereo not drawn) | 28.8 |
| Cc1ccc(C(CNCc2cccnc2)N2CCOCC2)s1 (stereo not drawn) | 42.3 |
